An excerpt weighted towards active compounds, which were near 8.9% of everything screened.
SW480 rereplic = A quantitative high throughput screen for small molecules that induce DNA re-replication in SW480 colon adenocarcinoma cells; SW480 DNA re-replication, Hoechst DNA content imaging, 48 h; Potency, µM (series often up to 46.1 µM), most hits filed as activators; actives 1.8% (n = 340,000); note: nearly all actives have a fitted effect of over 55% in size
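Image-based DNA-content assay: after two days of treatment, nuclei were labelled with the DNA dye Hoechst and imaged, and hits were compounds raising the count of nuclei showing high fluorescence intensity.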
KB-V1 cytotox = qHTS assay for MDR1-selective chemotherapeutics: Primary screen using the drug-selected MDR subline cells KB-V1; Potency, µM (top dose mostly 46.1 µM), actives largely listed as cytotoxic; AID 1347076, 2019; KB-V1 MDR cells viability, CellTiter-Glo, 72 h; actives 3.4% (n = 400,000); note: nearly all actives have a fitted effect of over 60% in size
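KB-V1 MDR subline cells in DMEM (phenol-red free, 10% FBS) exposed to compounds in qHTS concentration series for 72 h at 37 degrees C. Viability read by CellTiter-Glo luminescence; concentration-effect curves fitted after normalization and correction.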
MCF10A rerep = A quantitative high throughput screen for small molecules that induce DNA re-replication in MCF 10a normal breast cells. MCF 10A DNA re-replication, Hoechst nuclear intensity, 48 h. Potency, µM (top dose mostly 46.1 µM), hits mostly activators. actives 2.9% (n = 350,000); note: nearly all actives have a fitted effect of over 50% in size
DRD3 antagonist = qHTS of D3 Dopamine Receptor Antagonist: qHTS; D(3) dopamine receptor (Homo sapiens), P35462; actives 2.5% (n = 360,000); max response, negative = inhibition, %; D3R cells, DiscoveRx beta-arrestin luminescence, antagonist mode; stronger effect = lower value; in the data active = max response below about -50%; inconclusive = no clear call, values can overlap the other calls
Target sequence (P35462 whole entry, looked up): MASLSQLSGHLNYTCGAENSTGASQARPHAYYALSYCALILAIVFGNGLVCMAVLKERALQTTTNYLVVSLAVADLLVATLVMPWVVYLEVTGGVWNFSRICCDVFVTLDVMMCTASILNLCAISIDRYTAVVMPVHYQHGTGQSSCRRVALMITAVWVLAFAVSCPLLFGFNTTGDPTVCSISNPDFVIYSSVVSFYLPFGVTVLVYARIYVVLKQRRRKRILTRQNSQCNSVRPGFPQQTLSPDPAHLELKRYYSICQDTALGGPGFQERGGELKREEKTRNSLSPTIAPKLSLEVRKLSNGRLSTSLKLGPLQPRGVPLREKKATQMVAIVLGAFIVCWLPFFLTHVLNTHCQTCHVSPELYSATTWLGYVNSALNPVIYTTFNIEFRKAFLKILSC
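Cells plated overnight at 1500 cells/well, then exposed to library compounds with dopamine controls for 90 minutes at 37 degrees C. DiscoveRx reagent added for 30–60 minutes at room temperature; luminescence read, quantitative HTS format.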
DRD3 agonist = qHTS of D3 Dopamine Receptor Agonist: qHTS; max activation, %; actives 0.58% (n = 410,000); D3R DiscoveRx beta-arrestin cells, luminescence, 90 min; in the data active = max activation above about 30%
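Cells at 1500/well, incubated overnight, then treated with pinned compounds (dopamine as control) for 90 min at 37 degrees C. DiscoveRx reagent added for 30 - 60 minutes at room temperature; luminescence read.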
KB-3-1 tox = qHTS assay for MDR1-selective chemotherapeutics: Primary screen using the parental adenocarcinoma cell KB-3-1. Potency, µM (top dose mostly 46.1 µM), usual class: cytotoxic. actives 1.4% (n = 400,000). AID 1347075, 2019. KB-3-1 viability, CellTiter-Glo ATP luminescence, 72 h; note: nearly all actives have a fitted effect of over 60% in size
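Cytotoxicity measured as CellTiter-Glo luminescence after 72 h at 37 C. Compound titrations were pinned onto drug-naive KB-3-1 parental adenocarcinoma cells grown in DMEM with 10% FBS, and normalized data fitted to concentration-response curves.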
Numbers stand for hits; i = inactive; ? = inconclusive; nt = no result shown; [ ] = dose if it differs, or a comment. Unless noted, calls come from the whole dose curve; as a rule, active = well fitted curve in the direction sought with a large enough effect; inconclusive = small, poorly fitted or top-dose-only effect, or another doubt; inactive = no such curve, though single readings can be large; an effect the other way counts as inactive or inconclusive.

SMILES | SW480 rereplic | KB-V1 cytotox | MCF10A rerep | DRD3 antagonist | DRD3 agonist | KB-3-1 tox
CCCn1c(SCc2nc3sc(C)c(C)c3c(=O)[nH]2)nc2ccccc2c1=O | i | 9.2µM | ? | i | i | i
CN(NC(=O)c1ccc(Cl)cc1)c1nc(-c2ccccc2)nnc1C(F)(F)F | i | 15µM | ? | i | i | ?
CC(C)[C@H](NC(=O)OC(C)(C)C)c1nnc(SCc2cccc(F)c2)o1 | ? | 13µM | i | i | i | i
O=S(=O)(c1ccccc1)n1ccc2ccccc21 | i | i | ? | i | i | i
CCCCn1c(N)c(N(C(=O)CSc2nnnn2-c2ccccc2C)C2CCCC2)c(=O)[nH]c1=O | i | i | i | i | i | i
CC(C)NC1=C(Cl)C(=O)c2ccccc2C1=O | 13µM | i | ? | i | i | ?
CCCCN(CCCC)C(=S)N/N=C/c1c(C)[nH]n(-c2ccccc2)c1=O | ? | i | ? | -104.0 | i | ?
COc1ccccc1NC(=O)C1CCN(S(=O)(=O)c2ccc3c(c2)oc(=O)n3C)CC1 | nt | i | nt | nt | i | i
CCCCN1C(=O)c2ccc(C(=O)Nc3cccc(C)c3C)cc2C1=O | i | i | i | i | i | i
CCOC(=O)c1ccc(NC(=O)Nc2cccc(C)n2)cc1 | i | ? | i | i | i | i
CCC(c1nnnn1CCOC)N1CCN(c2cccc(C(F)(F)F)c2)CC1 (stereo not drawn) | i | ? | ? | i | i | i
CCN1CCN(Cc2ccc(NC(=O)c3cc(NC(=O)C(=O)c4c[nH]c5ccccc45)cc(OC)c3)cc2C(F)(F)F)CC1 | ? | ? | ? | -54 | i | ?
Cc1noc(C)c1CSCC(=O)Oc1ccc(N(C)S(=O)(=O)c2ccc(Cl)cc2)cc1 | i | i | i | i | 36 | i
O=c1c2ccccc2oc2ccc(-c3ccoc3)cc12 | nt | ? | nt | nt | nt | i
CC(C)COC(=O)N1CCN(S(=O)(=O)c2ccc3c(c2)CCC3)CC1 | i | 15µM | i | i | i | i
Cc1ccc(NC(NC(=O)Cc2ccccc2)C(Cl)(Cl)Cl)cc1 (stereo not drawn) | i | 14.6µM | i | i | i | ?
CCCCC(=O)Nc1ccnc(-c2cccnc2)n1 | i | 16µM | i | i | i | i
Cc1cc(C)cc(-n2c3ccc(NC(=O)Cc4cccc5ccccc45)cc3c(=O)n2C)c1 | nt | ? | nt | i | i | 5.2µM
CCN(CC)S(=O)(=O)c1ccc2c(c1)c(=O)c(C(=O)NCc1ccc(Cl)cc1)cn2C | nt | i | nt | nt | i | i
Cc1ccc2c(c1)-c1c(c(C(=O)N3CCN(c4cc(Cl)ccc4C)CC3)nn1C)CS2 | nt | i | nt | nt | i | i
Fc1ccc2nc(Nc3nc4cc5c(cc4s3)OCCO5)sc2c1 | i | ? | 15µM | i | i | ?
COc1ccc(NC(=O)c2oc3ccccc3c2NC(=O)C23CC4CC(CC(C4)C2)C3)cc1 | nt | i | nt | nt | i | i
COc1ccc(-n2nnnc2C(c2cccc(OC)c2OC)N2CCN(C/C=C/c3ccccc3)CC2)cc1 (stereo not drawn) | nt | i | nt | -86 | i | i
Nc1c(C(=O)Nc2ccccc2Cl)nnn1Cc1cccc(Cl)c1 | nt | i | nt | nt | i | i
CC(C)c1ccc(C(C)NC(=S)NC2CCCCC2)cc1 (stereo not drawn) | i | ? | ? | i | i | ?
Oc1ccc(N2CCN(c3ncnc4sc5c(c34)CCC5)CC2)cc1 | ? | i | 13µM | i | i | i
COc1ccc(-c2cc(-c3ccc4c(c3)NC(=O)CO4)nc3c2COc2ccc(F)cc2-3)cc1 | nt | i | nt | nt | i | i

From PubChem
